Reference: the supplement of paper PMC12632987
Whole data set: some 1,800 sequences, median “median log2 fold change of GCK-ALFA target abundance (FLAG IP / Myc IP barcode read proportion)” near 0.14, cut for the lowest 2% near -0.84. The sample as a whole holds a higher share of the lowest values than the screen did.

B1: traf2_out_3_89_2284 (protein)
chain: SHHMEALIEEARKIAEAYAKGFRKSLTFVAKQMVAEGHSLETLEGVANAAKTALVEEFRESLKERGLDEETIKEIVEELRKKLDEIVKEVIAEAKKARAA
B2: traf2_out_6_156_2424 (protein)
chain: MLEKIIKEAEEKIKKEIKKLAEASEEKKIKYISDIAGAVYKALQKMREAGASVEEIKEAIERLKKVAEKEAKKAGLDKDTRDLLLASINAVGEVALREAK
B3: traf2_out_1_158_908 (protein)
chain: STDVSTLHAVATSIAEVYAEEAKERGLEKAAELLKKLKKEIEKLYEANKDASLEEMAAKVLELIKKFEEESKSFDPETREFVEIAFRQIRSGILQVVKLA
B4: traf2_out_5_63_2366 (protein)
chain: SAAEEERRRLREEARLIEAAIRAVIDGREEEARRLLAEAEARGIDWRTVALYFRGMARALRLQNEPQEKIERMERAAEEARARAEAAAAAAAAAAAAAAA
B5: traf2_out_20_38_2025 (protein)
chain: SEEEEEEKKLEELIKVANDAYDAATAEIAALKAEGKSVEEIAEWAKEKIKEILDKVGLEEEKEELIADVDRVLDSPDALTLIARILARAVAKAKQKELQE
B6: traf2_out_20_3_2078 (protein)
chain: SELEAELERELDRALALLRQAAARADPETAARLDALIARLRASRELSIEDRLVAISAVRREVRALAEEARAAGRADLAALLDAAADALNRAAQLAYEILE
B7: traf2_out_17_178_1662 (protein)
chain: SKEEERKKISELTDELIDLAEDAAERMLELAEKEGDVSEEELEELREARRRGSATDVLALGERLIPKLKNSEELGALLEEFKARYRELSKEIAEAYERYE
B8: traf2_out_1_27_1014 (protein)
chain: SDEELTKLIKETDKKIAEVSLEEAKKVVKEALKEAAKLGPEDAMVLANTLIASQLDEERLKAIAEAAVEAFKELGFPEEDIERLKRIAESVLKLNKKVLA
B9: traf2_out_11_104_655 (protein)
chain: LTREQAREFNDFAMEARDRAREIAEAVAAELEARGHTEEAARVRALLNDPGAGISSFRNLLEELKPRLDAESRKVADAAIEELRRLQREVSEKLNELLAK
B10: traf2_out_20_3_2147 (protein)
chain: EELERELAEELERAKALLAEAAALADPETAARLEALRERLEASRALSPSDQLVVVSEVRREVRLLAQEARAAGDEELAALLEEAAAALNRAANLLMRIIE
B11: traf2_out_13_95_1174 (protein)
chain: EEEKTKKEREIASEAYDEREEVMTAYKEAVVALLGDPAAAALMDEVVRNMNEFTLEHATAQLVAAHPEKAAELQALRDEALAKMKEINKKYTEKLNEIEK
B12: traf2_out_14_149_1247 (protein)
chain: SHMAETLRAAAELNERIAKALEEILKLLEAGKLEEAKAALEAAIKEAEALGEELGVTTSGIFEMEHILKLLKEDPEEAKKAVKEAAERARDAAEVLRSIA
B13: traf2_out_17_162_1536 (protein)
chain: SPEDERLAELQKRLEELEKKLEELEKKLKNIEKLSKEELTDLLVEASELRREARELAEELRELAEKTGSPEAEELRERAEELAEKLQRIANEIYKELEKK
B14: traf2_out_17_178_1708 (protein)
chain: TKEEARKRISEATDEMIDLAEEAAARLLEIAEREGSLSPEELAALRRARRLGSARTTIALMERAIPRLRSAEEVRALLEELKARYRELSKEIAEALEKYE
B15: traf2_out_5_192_2336 (protein)
chain: SAEEEARERRLRERAEEILREAEERAKKISERTGLDYATVLATLAFSRVVARAESAEEARLMLDYIVEMITARDPSWAPIAEGEKAAALRAIDAIEAAEP
B16: traf2_out_20_38_2023 (protein)
chain: SMEEEEEEKLKELVEVANKAYDEYSAKFAKWKAEGKTVEEIAEEVKKEIRELLSKAGLEEEAEILIEDVDLALKSPNAERLLIRTLARAVALVKQKELQK
B17: traf2_out_13_95_1070 (protein)
chain: TRELARRINELADRAEERALALLAAAQAELADDPEAVAVLDEAARLAETRGIRAAIALLREAQAAHPEHREAFDALIAELEEIRRELGREVAKLIKEAEE
B18: traf2_out_6_156_2375 (protein)
chain: MLEKILEEAKKKIEELIKELAKASEEKKIAYISRIAGAVYRALQRMREAGASVEEIKKAVEELKKVAEEKAKEAGLDQDTIDLLLASIDAVGKVALEEAK
B19: traf2_out_17_178_1676 (protein)
chain: TKEEKRKKISELTDKYIDLAEATAARLLALAEAEGFMTPEELAALRAAQRRGNGRLVEALLERAIPRSPRAAEVAALLADYRARSRELAKEIAKALEEYE

Molecular target: T1, TRAF2, Q12933
T1 chain: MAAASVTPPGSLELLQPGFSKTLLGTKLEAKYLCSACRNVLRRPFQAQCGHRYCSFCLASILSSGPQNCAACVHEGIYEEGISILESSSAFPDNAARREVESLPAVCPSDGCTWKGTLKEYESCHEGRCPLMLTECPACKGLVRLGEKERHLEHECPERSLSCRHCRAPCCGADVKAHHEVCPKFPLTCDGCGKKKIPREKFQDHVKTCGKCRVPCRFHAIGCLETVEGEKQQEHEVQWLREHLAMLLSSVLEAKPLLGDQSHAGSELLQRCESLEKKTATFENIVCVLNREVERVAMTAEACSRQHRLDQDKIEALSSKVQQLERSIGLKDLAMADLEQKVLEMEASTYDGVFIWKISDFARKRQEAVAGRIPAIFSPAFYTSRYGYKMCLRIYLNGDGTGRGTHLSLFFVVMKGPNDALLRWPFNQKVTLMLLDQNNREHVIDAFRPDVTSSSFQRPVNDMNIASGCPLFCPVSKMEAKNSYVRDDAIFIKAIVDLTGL
Test: median log2 fold change of GCK-ALFA target abundance (FLAG IP / Myc IP barcode read proportion) (log2 ratio); each designed protein is fused to an ALFA-tag nanobody in HEK293 cells to bring the named protein to FLAG-tagged glucokinase (GCK); Myc marks an untargeted standard; higher = target protein stabilised (more abundant)
Settings: target protein: 3xFLAG-MCP-GCK-ALFA reporter; HEK293 landing pad (RPLP)
Procedure: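 LABEL-seq trans screen in HEK293 landing-pad cells. Each de novo designed 100-aa effector handle, binding the indicated effector (E3 ligase, DUB or autophagy protein), is fused to a constant NbALFA target handle and induced with 2 ug/mL doxycycline. A FLAG-MCP-GCK-ALFA target and a Myc-MCP standard reporter were transfected, and after 48 h circRNA barcodes were recovered by anti-FLAG and anti-Myc IP and sequenced. The value is the median across barcodes (at least 3 per design) of log2(FLAG/Myc read-proportion ratio), with the two transfection replicates pooled. Negative values mean degradation and positive values mean stabilisation of the target.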

Row | Binder | median log2 fold change
1 | B1 | -0.43
2 | B2 | -0.0673
3 | B3 | 0.0558
4 | B4 | -0.861
5 | B5 | -0.841
6 | B6 | -0.0407
7 | B7 | 0.161
8 | B8 | 0.337
9 | B9 | 0.222
10 | B10 | 0.226
11 | B11 | 0.311
12 | B12 | -0.194
13 | B13 | 0.429
14 | B14 | -0.184
15 | B15 | -1.01
16 | B16 | -1.38
17 | B17 | -0.334
18 | B18 | 0.151
19 | B19 | -0.865
